Measured values: PubChem BioAssay AID1508644 (National Center for Advancing Translational Sciences (NCATS), 2021)
Records with an inconclusive call do not appear. Calls of active or inactive are those of the source. Calls follow the shape of the dose curve; as a rule, active = well fitted inhibition curve with a large enough effect; inconclusive = small, poorly fitted or top-dose-only effect; inactive = no such curve, though single readings can be large or run the other way.

Target: Peripheral myelin protein 22 (Rattus norvegicus) (UniProt P25094)
Test: Cell-based HiBiT reporter assay to measure PMP22 protein expression in S16 Pmp22-HiBiT cells
Details: S16 Schwann Pmp22-HiBiT, NanoGlo luminescence, 48 h; series mostly up to 27.9 µM
Source text: Assay Provider: Jim Inglese Ph.D. National Center for Advancing Translational Science, National Institutes of Health, Rockville, MD CMT is a heterogeneous group of neurological disorders that affect approximately 1 in 2,500 people. In particular, the most common form of CMT, CMT1A is genetically linked to the duplication of the PMP22 gene which leads to Schwann cell overexpression, thus manifesting itself as a typical case of dose-sensitive diseases. To identify small molecule compounds that can mediate the expression of PMP22 we developed a phenotypic assay screening strategy by utilizing genome editing techniques to construct Schwann cell lines containing novel reporter technology to monitor the transcriptional or translational regulation of PMP22. For high sensitivity we use a bioluminescent reporter system embedded in the 3' UTR of the PMP22 gene (S16(c9) Pmp22-F2sN) to identify compounds that inhibit gene expression. […] We can further discriminate the effect of all transcriptionally active molecules on PMP22 translation or stability with an assay that incorporates a short NLuc peptide (HiBiT) at the C-terminus of expressed PMP22 (S16(f8) PMP22-HiBiT) allowing alpha complementation and luminescence detection of membrane-associated PMP22 protein. These assays were screened against the NCATS Sytravon Library Collection. Miniaturization of these assays to 1536-well plate format for quantitative high throughput screening (qHTS) yielded rich data sets immediately from the qHTS assay (S16(c9) Pmp22-F2sN), when compared with data from a cell viability assay (Cell TiterGlo) to identify compounds that decreased the output signals through cellular toxicity to streamline the selection process of actives for subsequent characterization using the HiBiT assay (S16(f8) PMP22-HiBiT).
Cell-based HiBiT reporter assay in S16 Pmp22-HiBiT cells PROTOCOL TABLE (format as described by Inglese J, Shamu CE and Guy RK. 2007) SEQUENCE No. (e.g., 1, 2, 3, etc.); PARAMETER (e.g., Cells, Incubation, Reagent, etc.); VALUE and DESCRIPTION. 1. Cells. Add 1,500 cells in 5 uL in growth media (DMEM High Glucose, No Phenol Red media + 10% heat-inactivated FBS + 1% Pen/Strep supplemented media) per well into Greiner 1536-well white/solid bottom high base, TC-treated plates. 2. Compounds. Library compounds and controls added at 23nL per well, transferred by Pin Tool. 3. Incubation. Incubate plates at 37C, 5% CO2, 95% RH for 48 h. 4. Media removal. Invert and centrifuge plates. 5. Reagent. Add 3uL NanoGlo HiBiT Lytic Detection Reagent per well of Greiner 1536-well plates. 6. Incubation. Incubate plates at room temperature for 15 min., protect from light. 7. Detector. NLuc luminescence measured using CCD-based camera (Viewlux). NOTES (numbers refer to Sequence numbers above; values are from representative experiments) 7. Luminescence Read: Clear filter; Exposure = 10 sec, Gain = High, Speed = Slow, Binning = 2X REFERENCES: 1. Inglese J, Shamu CE and Guy RK, Reporting data from high throughput screening of small molecule libraries, Nature Chemical Biology, 2007, 3(8): 438-441. doi.org/10.1038/nchembio0807-438 2. Yasgar A, Shinn P, Jadhav A, Auld DS, Michael S, Zheng W, Austin CP, Inglese J and Simeonov A, Compound Management for Quantitative High-Throughput Screening. J. Assoc. Lab. Auto., 2008, 13: 79-89. doi: 10.1016/j.jala.2007.12.004

Chain of Peripheral myelin protein 22 (Rattus norvegicus) (P25094 whole entry, looked up): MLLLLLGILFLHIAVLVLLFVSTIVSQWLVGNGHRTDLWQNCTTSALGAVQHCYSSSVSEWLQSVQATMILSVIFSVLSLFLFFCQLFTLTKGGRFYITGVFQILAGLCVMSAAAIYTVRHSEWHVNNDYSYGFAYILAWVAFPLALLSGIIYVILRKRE

Compound | Potency
CCCn1c(=N)c(C(=O)NC(C)c2ccccc2)cc2c(=O)n3ccccc3nc21 (centres undefined) | inactive
COCCCNC(=O)c1ccc(-n2c(-c3ccccc3)cc3c2CCC(C)C3)cc1 (centres undefined) | 5.75 µM (active)
Cc1cc(C)c(NC(=O)Cn2c(=O)n(Cc3ccco3)c(=O)c3ccc(C(=O)NC4CCCC4)cc32)c(C)c1 | inactive
COC(=O)CS(=O)(=O)c1nc2ccccc2nc1N1CCCCC1 | 14.5 µM (active)
O=C(Cn1c(-c2cccs2)cc2cc(F)ccc21)NCCCN1CCN(c2ccccc2F)CC1 | 12.9 µM (active)
COc1ccccc1Nc1c2c(nc3ccc(NC(=O)/C=C/c4cccc(OC)c4OC)cc13)CCCC2 | 5.13 µM (active)
CCOc1ccc(NC(=O)CSc2oc(-c3ccc(F)cc3)nc2S(=O)(=O)c2ccc(C)cc2)cc1 | inactive
O=C(Cn1c(-c2cccs2)cc2ccccc21)NCCCN1CCN(c2ccc(F)cc2)CC1 | 6.45 µM (active)
Cc1ccc(C)c(NC(=O)Cn2c(=O)n(Cc3ccccc3)c(=O)c3oc4ccccc4c32)c1 | 14.5 µM (active)
Cc1ccc(C(=O)Nc2ccc(S(=O)(=O)N3CCC(c4nc5ccccc5s4)CC3)cc2)cc1 | inactive
CCc1ccc(OCC(=O)Nc2cc3oc4ccccc4c3cc2OC)cc1 | inactive
Cc1cccc(CS(=O)(=O)c2ncc(Cl)c(C(=O)Nc3nc4ccc(F)cc4s3)n2)c1 | 3.63 µM (active)
COC(=O)c1ccccc1NC(=O)c1nc(S(=O)(=O)Cc2cccc(C)c2)ncc1Cl | 6.45 µM (active)
Cc1ccc(C)c(N2CCN(CCCNC(=O)Cn3c(-c4cccs4)cc4ccccc43)CC2)c1 | 7.24 µM (active)
Cn1c(=O)oc2cc(S(=O)(=O)N3CCCC(C(=O)N4CCN(c5ccc(Cl)cc5)CC4)C3)ccc21 (centres undefined) | 4.07 µM (active)
COc1ccccc1-c1cc(C(F)(F)F)nc(S(=O)(=O)CCCC(=O)Nc2ccc(F)cc2F)n1 | 5.13 µM (active)
CC(=O)N1CCc2c(sc(NC(=O)CSc3ccccc3)c2-c2nc3ccccc3s2)C1 | 16.2 µM (active)
COc1ccccc1-c1cc(C(F)(F)F)nc(S(=O)(=O)CCCC(=O)Nc2ccccc2F)n1 | 10.2 µM (active)
COc1ccccc1Nc1nn2c(=O)c3ccc(C(=O)Nc4ccc(F)cc4)cc3nc2s1 | 9.12 µM (active)
CCS(=O)(=O)c1ncc(Cl)c(C(=O)Nc2c(C(=O)c3ccc(C)cc3)oc3ccccc23)n1 | inactive

Compound | Potency
Cc1cccc(Nc2c3c(nc4nncn24)CCC3)c1C | inactive
Cc1ccc(NC(=O)c2nc(S(=O)(=O)Cc3cccc(C)c3)ncc2Cl)cc1 | 4.57 µM (active)
CCc1nnc(NC(=O)c2nc(S(C)(=O)=O)ncc2Cl)s1 | 10.2 µM (active)
CCOC(=O)c1c(NC(=O)c2nc(S(C)(=O)=O)ncc2Cl)sc(C(C)=O)c1C | 3.24 µM (active)
CCN(CC)CCNC(=O)c1cc(-c2ccc(Br)s2)nc2ccccc12 | inactive
Cc1c(Cl)cccc1NC(=O)c1oc2ccc(S(=O)(=O)N3CCC4(CC3)OCCO4)cc2c1C | inactive
Cc1cccc(-n2c(=O)c3c(c4cc(C)ccc4n3C)n(CC(=O)NCCC3=CCCCC3)c2=O)c1 | inactive
CCCCS(=O)(=O)c1nc(-c2ccc(Br)cc2)cc(-c2ccccc2)c1C#N | inactive
COc1ccc(NC(=O)c2oc3ccccc3c2NC(=O)Cc2ccc(F)cc2)c(OC)c1 | inactive
Cc1ccc(CN2C(=O)C(O)(c3c(C)[nH]c4ccccc34)c3ccccc32)cc1 (centres undefined) | inactive
Cc1cccc(N2CCN(C(=O)C3CCCN(S(=O)(=O)c4ccc5c(c4)oc(=O)n5C)C3)CC2)c1C (centres undefined) | inactive
COc1ccc(Nc2nc3c(S(=O)(=O)c4ccccc4)nnn3c3ccc(Cl)cc23)cc1 | inactive
O=C(NCCCN1CCN(c2ccc(F)cc2)CC1)c1cc2c(Cl)nc3ccccc3c2s1 | inactive
Cc1ccc(NC(=O)N2CCc3cc(S(=O)(=O)N4CCC(C)CC4)ccc32)cc1F | inactive
CCc1ccc(NC(=O)Cn2c(=O)n(-c3ccc(OC)cc3)c(=O)c3ccc(C(=O)NCc4ccc(C)cc4)cc32)cc1 | inactive
Cc1ccc(C)c(NC(=O)Cn2c(=O)n(Cc3ccc4c(c3)OCO4)c(=O)c3ccc(C(=O)NC4CCCCC4)cc32)c1 | inactive
Cc1ccc(S(=O)(=O)c2nnn3c2nc(NC2CCCCCC2)c2sccc23)cc1C | 14.5 µM (active)
COc1ccc(Br)cc1CC1C(=O)Nc2ccccc21 (centres undefined) | 9.12 µM (active)
COc1ccc(NC(=O)c2nc(S(=O)(=O)Cc3ccc(C)cc3)ncc2Cl)cc1 | 10.2 µM (active)
